Nrf2 block: Nrf2 qHTS screen for inhibitors; A549 ARE-Fluc reporter, luciferase luminescence, 18-24 h; Potency, µM (highest dose often 46 µM), actives largely listed as inhibitors; 360,000 compounds, 2.1% hits; note: nearly all actives have a fitted effect of over 60% in size
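A549 ARE_Fluc cells (5000/well, 5% FBS OPTI-MEM) pre-incubated 2 h, then treated with compounds 18-24 h at 37C/5% CO2 in concentration-response. CellTiter-Fluor viability read first; BugLite luciferase luminescence after 15 min at room temperature gives Nrf2 activity.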
S2 tox: Viability Counterscreen for Primary qHTS for Inhibitors of ATXN expression; Potency, µM (doses to about 56.7 µM), usual class: cytotoxic; 400,000 compounds, 0.49% hits; S2 cells (HEK-293 line with an ATXN2-luciferase reporter) viability, CellTiter-Fluor protease fluorescence, 24 h; note: nearly all actives have a fitted effect of over 40% in size
TGFb SMAD3 inh: qHTS for Inhibitors of TGF-b; 410,000 compounds, 1.2% hits; Potency, µM (doses to about 46.1 µM), actives largely listed as inhibitors; HepG2 CAGA-GFP TGF-b/SMAD3 reporter, GFP fluorescence, 18 h; TGF-beta stimulated, 500 pg/mL final; note: nearly all actives have a fitted effect of over 65% in size
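HEPG2 CAGA-GFP reporter cells (1000/well, DMEM with 1% FBS) received compounds, then recombinant TGF-beta at 500 pg/mL final for 18 hours at 37 degrees C. Per-cell GFP summed per well was normalised to unstimulated and stimulated DMSO controls before curve fitting.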
A549 viability: Nrf2 qHTS screen for inhibitors: counterscreen for cytotoxicity; Potency, µM (titrated, usually from 46 µM), hits mostly inhibitors; 390,000 compounds, 0.16% hits; AID 504648, 2011; A549 ARE-Fluc cells, CellTiter-Fluor viability, 18-24 h
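A549 ARE-Fluc cells in 5% FBS OPTI-MEM, 5000 cells/well, rested 2 h then exposed to compounds in concentration-response for 18-24 h at 37 °C. Viability by CellTiter-Fluor fluorescence (Ex 405/Em 525) after 30 min; luciferase luminescence (BugLite, 15 min, RT) read afterwards.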
ATXN2 expr inh: Primary qHTS for Inhibitors of ATXN expression; Potency, µM (doses to about 57 µM), actives largely listed as inhibitors; HEK-293 ATXN2-luciferase reporter, luminescence, 24 h; 360,000 compounds, 0.72% hits; AID 1745845, 2022; note: nearly all actives have a fitted effect of over 55% in size
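qHTS (up to 57 uM final) was run with 24 h compound exposure of reporter cells at 37 °C. Each well was multiplexed: SteadyGlo luminescence measured ATXN2-luciferase expression after a fluorogenic Gly-Phe-AFC viability readout (25 uM final).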
HepG2 tox: qHTS for Inhibitors of TGF-b: Cytotox Counterscreen | 410,000 compounds, 0.76% hits | Potency, µM (series often up to 46.1 µM), actives largely listed as cytotoxic | HepG2 CAGA-GFP viability, ATP luminescence, 18 h | AID 588856, 2011
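CellTiter-Glo luminescence gave cytotoxicity after 18 hours at 37 degrees C. The cells were HepG2 CAGA-GFP in 1% FBS DMEM, stimulated with 500 pg/mL TGF-beta after compound addition. %Activity was normalised to no-cell wells (complete cell-killing) and DMSO (no toxicity), and curves were fitted and classified.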
Of the large screens only hits and unclear results are named; the others gave an inactive call. Sampled rows, rich in hits. Any-hit rate of the full collection: about 3.8%. Calls come from the whole dose curve; as a rule, active = well fitted curve in the direction sought with a large enough effect; inconclusive = small, poorly fitted or top-dose-only effect, or another doubt; inactive = no such curve, though single readings can be large; an effect the other way counts as inactive or inconclusive.

COc1ccc(C2C=C(c3ccccc3)Nc3nc(NS(=O)(=O)c4ccc(C)cc4)nn32)cc1 (stereo not given)	Nrf2 block 18µM (no result: S2 tox)
Cc1ccc(C(=O)Nc2c(-c3cccs3)c(=O)c3ccccc3n2C)cc1	Nrf2 block inconclusive, S2 tox inconclusive, TGFb SMAD3 inh inconclusive, HepG2 tox 14µM
Cn1cc(CNC(=O)c2cc(COc3ccc4c(c3)CCCC4)on2)cn1	S2 tox inconclusive
Cc1ccn2c(-c3csc(NCc4ccccc4)n3)c(C)nc2c1	Nrf2 block 26µM, S2 tox inconclusive, TGFb SMAD3 inh inconclusive, A549 viability inconclusive, ATXN2 expr inh inconclusive
COc1cc(Cl)c(C)cc1NC(=O)Cn1cnc2sc(C)c(S(=O)(=O)N3CCCCC3)c2c1=O	S2 tox inconclusive, TGFb SMAD3 inh inconclusive
CCOC(=O)c1sc(=S)n(Cc2ccccc2)c1C	S2 tox inconclusive
COc1cccc(N2CCN(C(=O)c3cnn(-c4ccccc4Cl)c3C3CCN(C(=O)OC(C)(C)C)CC3)CC2)c1	Nrf2 block inconclusive, TGFb SMAD3 inh inconclusive, A549 viability inconclusive (no result: S2 tox, ATXN2 expr inh)
Cc1ccc(NC(=O)CCc2nnc3ccc(NCc4ccco4)nn23)cc1	Nrf2 block inconclusive
CCOC(=O)C1=C(CSCc2ccccc2)NC(=O)NC1c1cc(C)ccc1C (stereo not given)	Nrf2 block 18.4µM, TGFb SMAD3 inh inconclusive, A549 viability inconclusive, ATXN2 expr inh inconclusive
Oc1ccc(NC(=S)N=Nc2c(O)[nH]c3ccc(Br)cc23)cc1	S2 tox inconclusive, TGFb SMAD3 inh inconclusive, ATXN2 expr inh inconclusive, HepG2 tox 22µM
CC1CN(S(=O)(=O)c2cccc(C(=O)Nc3ccccc3N3CCCCC3)c2)CC(C)O1 (stereo not given)	Nrf2 block 16.4µM, A549 viability inconclusive
CCN(CC)C(=O)c1sc2nc(-c3ccccn3)[nH]c(=O)c2c1C	none
O=C(Nc1nc2ccc(F)cc2s1)c1nc(S(=O)(=O)Cc2ccccc2)ncc1Cl	Nrf2 block inconclusive, S2 tox 14µM, TGFb SMAD3 inh inconclusive, A549 viability inconclusive, ATXN2 expr inh inconclusive
COc1cc(-c2nc3ccc(Cl)cn3c2Nc2ccc3c(c2)OCO3)ccc1O	S2 tox 18µM, TGFb SMAD3 inh inconclusive, ATXN2 expr inh inconclusive
COc1ccc(C(=O)Nc2ccc(Cl)cc2C(=O)NCc2ccco2)cc1OC	Nrf2 block 21µM, A549 viability inconclusive
Cc1ccc(S(=O)(=O)N2CCN(c3ccccc3)CC2)c(C)c1	Nrf2 block inconclusive
COc1ccc(-c2nc(-n3c(C)c(C(C)=O)c(C(C)=O)c3C)sc2C)cc1	Nrf2 block inconclusive (no result: A549 viability)
CCOc1ccccc1N1CCN(C(=O)c2cc(-c3cc(OC)ccc3OC)nc3ccccc23)CC1	Nrf2 block 21µM
O=C1NC[C@@H](CCCCN2C[C@H](Cc3ccc(O)cc3)N(Cc3ccccc3)C(=O)C2=O)N(CCC2CCCCC2)C1=O	S2 tox inconclusive (no result: Nrf2 block, TGFb SMAD3 inh, A549 viability, HepG2 tox)
Cc1ccc(CCS(=O)(=O)c2ccc(C(C)(C)C)cc2)cn1	Nrf2 block 8.2µM
CCCCN1CC[C@H]2C=CC[C@@H](C(=O)NC3CCCCC3)[C@H]2C1=O	none (no result: Nrf2 block, S2 tox, A549 viability, ATXN2 expr inh)
CCOc1ccccc1OCCCC(=O)Nc1ccc(Cl)c(S(=O)(=O)N2CCOCC2)c1	Nrf2 block 16.4µM, TGFb SMAD3 inh inconclusive (no result: ATXN2 expr inh)
CC(=O)Nc1ccc(-c2ccnc3c2CC(C)(C(=O)NCc2ccc(N4CCN(C)CC4)cc2)O3)cc1 (stereo not given)	none (no result: Nrf2 block, A549 viability)
O=S(=O)(CCSc1nc2ccccc2o1)c1nc2ccccc2s1	TGFb SMAD3 inh inconclusive, ATXN2 expr inh 28µM (no result: S2 tox)
Cc1noc(-c2ccc(N(C)Cc3ccccc3)c([N+](=O)[O-])c2)n1	Nrf2 block inconclusive, TGFb SMAD3 inh inconclusive
Cc1ccc(S(=O)(=O)SC/C=C/CSS(=O)(=O)c2ccc(C)cc2)cc1	Nrf2 block 11.6µM, S2 tox inconclusive, TGFb SMAD3 inh inconclusive, ATXN2 expr inh inconclusive
CN1CCN(S(=O)(=O)c2ccc3ccccc3c2)CC1	none
Cc1ccc(Cn2ccsc2=NC(=O)COC(=O)c2ccc(NC(=O)CC#N)cc2)cc1	Nrf2 block 23.1µM, TGFb SMAD3 inh inconclusive
CC(=O)Nc1ccc(NC(=O)CSc2nnc(NC(=O)C3CC(=O)N(c4ccc(F)cc4)C3)s2)cc1 (stereo not given)	none
Cc1cccc(Cn2c(SCc3ccc(C(=O)N4CCCCCC4)cc3)nc3ccncc32)c1	Nrf2 block 23µM, TGFb SMAD3 inh 13µM (no result: S2 tox, ATXN2 expr inh)
Cc1cc(NC(=O)CS(=O)(=O)c2cn(Cc3cccc(F)c3)c3ccccc23)no1	Nrf2 block 23µM, A549 viability inconclusive
CN(C)S(=O)(=O)c1ccc(Cl)c(NC(=O)CSc2nc3c(cc2C#N)C(=O)CCC3)c1	Nrf2 block 14.6µM
COc1cccc(NC(=O)C(=O)NCCc2ccc(F)cc2)c1	HepG2 tox 20µM
COCCCn1c(C)nc2c(c1=O)c1nc3ccccc3nc1n2CCc1ccccc1	Nrf2 block 8.2µM
O=C(NCc1cccc(Br)c1)c1cc(-c2ccccc2)nn1CC1CC(c2cccc([N+](=O)[O-])c2)=NO1 (stereo not given)	none
CN(C)c1ccc(-c2c(-c3ccc4c(c3)OCO4)noc2-c2ccsc2)cn1	TGFb SMAD3 inh inconclusive
Cc1ccc(C)c(N(C(=O)Cc2cccs2)C(C(=O)NC2CCCC2)c2ccc(C)o2)c1 (stereo not given)	none
CCOC(=O)/C=C(\C)Sc1cc(O)c2ccccc2c1O	Nrf2 block inconclusive, S2 tox inconclusive, TGFb SMAD3 inh 3.16µM, HepG2 tox 5.62µM (no result: ATXN2 expr inh)
COc1ccc(NC(=O)COc2ccccc2F)cc1S(=O)(=O)N1CCCCC1	Nrf2 block inconclusive
COc1ccc(NC(=O)N2CCN(c3nc(-c4cccc(OC)c4)cs3)CC2)cc1	Nrf2 block inconclusive, S2 tox inconclusive, ATXN2 expr inh 22µM
COc1ccc(N2CCN(C(=O)CN3C(=O)CSc4c3c(C)nn4-c3ccccc3)CC2)cc1	none
O=C(c1ccc(S(=O)(=O)NCC2CCCO2)cc1)N1CCN(c2cccc(Cl)c2)CC1 (stereo not given)	Nrf2 block 13µM
COc1ccc(CC(N)c2csc(NC(=O)Nc3ccccc3C(C)(C)C)n2)cc1 (stereo not given)	TGFb SMAD3 inh inconclusive, ATXN2 expr inh inconclusive (no result: Nrf2 block, S2 tox, A549 viability)
COc1ccc(C(=O)Nc2cc(C)on2)c(OC)c1	Nrf2 block inconclusive
CC(CC(=O)c1cccs1)CC(=O)c1cccs1	Nrf2 block inconclusive
